# A selection: hits, their analogues and other compounds. The true share with any hit is near 19%.
# TDP1 cell noCPT: qHTS for Inhibitors of human tyrosyl-DNA phosphodiesterase 1 (TDP1): qHTS in cells in absence of CPT. AID 686978, 2013. hit rate 15% among 420,000. DT40 Tdp1-/- hTDP1 cells, no CPT, ATP luminescence, 48 h. Potency, µM (doses to about 46.2 µM), without a hit: at the top dose activity change, negative = growth inhibition, most hits filed as inhibitors; note: potency is the fitted concentration of half-maximal effect; nearly all actives have a fitted effect of over 55% in size
#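 Seeded 400 DT40-hTDP1 cells/well (vehicle DMSO, no 20 nM CPT); pinned compounds; ≥48 hr at 37 °C; CellTiter-Glo luminescence as viability measure.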
# HT1080 IDH1KD tx: kills HT-1080 cells with IDH1 knockdown. HT-1080 IDH1 knockdown viability, ATP luminescence, 48 h. Potency, µM (highest dose often 46.1 µM), inactives show at the highest dose activity, negative = toxicity, hits mostly cytotoxic. hit rate 2% among 360,000. AID 686971;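 note: potency is the fitted concentration of half-maximal effect; 0% = DMSO wells and -100% = cell-free medium wells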
#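 Luminescent ATP read-out (CellTiter-Glo, 10 min at room temperature) after 48 h compound exposure at 37 °C gave viability of IDH1-knockdown HT-1080 cells. Activity was normalised to DMSO and cell-free wells, then fitted as concentration-response curves.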
# IL-1B inflam inh: inflammasome signaling inhibition, IL-1 beta readout. activity change, % at 57.5 µM. hit rate 4.7% among 360,000. THP-1 LPS/ATP IL-1B secretion, AlphaLISA, 16 h; stronger effect = lower value; in the data active = activity change below about -50%; inconclusive = mostly about -30% to -49%
#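 Secreted IL-1B measured by AlphaLISA bead assay after 16 h compound exposure of THP-1 cells; compounds (final up to 57.5 uM) added 1 h before LPS (250 ng/mL) and ATP (1.25 mM) stimulation; lower signal means less secretion.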
# TDP1 cell CPT: growth inhibition of DT40 Tdp1-/-;hTDP1 cells with camptothecin (screen for TDP1 inhibitors); Potency, µM (series often up to 46.2 µM), inactives show at the top dose activity change, negative = growth inhibition, actives largely listed as inhibitors; AID 686979; chicken DT40 Tdp1-/-;hTDP1 cells + 20 nM CPT, ATP luminescence, 48 h; hit rate 12% among 420,000; note: potency is the fitted concentration of half-maximal effect; nearly all actives have a fitted effect of over 55% in size
#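 Cell growth measured by CellTiter-Glo luminescence after a minimum 48 h, 37 C compound exposure with 20 nM CPT in Tdp1-knockout DT40 cells stably expressing hTDP1, seeded 400/well; qHTS titration format.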
# HT1080NT lethal: kills 2HG-producing HT-1080-NT fibrosarcoma cells. AID 686970. Potency, µM (top dose mostly 46.1 µM), for the others: top-dose activity, negative = less viability, most hits filed as cytotoxic. hit rate 1.6% among 360,000. HT-1080-NT fibrosarcoma viability, CellTiter-Glo ATP luminescence, 48 h;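 note: NT is the 2HG producing partner of a matched IDH1 knockdown line; potency is the fitted concentration of half-maximal effect; 0% = DMSO-treated cells and -100% = media-only wells without cells; nearly all actives have a fitted effect of over 55% in size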
#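 Luminescent CellTiter-Glo readout after 48 hours of compound exposure at 37 degrees C defined viability of HT-1080-NT cells. Activity was normalized to DMSO wells and cell-free media wells; concentration-response curves were fitted and assigned curve classes.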
# Starred values were filed as active, the others as inactive; ? = inconclusive; / = not tested or not shown; [ ] = another dose, or the depositor's remark. Unless noted, calls come from the whole dose curve; as a rule, active = well fitted curve in the direction sought with a large enough effect; inconclusive = small, poorly fitted or top-dose-only effect, or another doubt; inactive = no such curve, though single readings can be large; an effect the other way counts as inactive or inconclusive. Unless noted, % is set by controls: 0 for no effect and ±100 for the full control effect.
SMILES,TDP1 cell noCPT,HT1080 IDH1KD tx,IL-1B inflam inh,TDP1 cell CPT,HT1080NT lethal
O=S(=O)(NCCc1cn2ccsc2n1)c1ccc(Cl)cc1,-15%,/,/,-17%,/
Cc1ccc(NC(=O)Cn2c(=O)c3cccn3c3ccccc32)c(Cl)c1,-11%,21%,?,?,4%
Cc1ccc(Cn2c(SCC(=O)NCc3ccc(Cl)cc3)nc3ccsc3c2=O)cc1,-3%,/,/,?,/
COc1ccccc1-c1cc(C(=O)NC2CCN(C)CC2)c2ccc(Cl)c(C)c2n1,21µM*,?,?,12µM*,-30%
CSc1nc(-c2ccccc2)nn1C(=O)c1ccccc1,23µM*,3%,-15,?,5%
Cn1c(=O)n(C)c2cc(NC(=O)CSc3ccccc3)ccc21,-9%,-3%,19,-21%,-11%
Cc1cccc(Nc2nnc(-c3ccc(N4CCOCC4)c([N+](=O)[O-])c3)c3ccccc23)c1,18µM*,-12%,-62*,?,-21%
COc1cc(OC)cc(-c2c(-c3cccs3)c3cc(-c4ccn[nH]4)ccc3n2C)c1,16µM*,?,61,?,?
CN(C)Cc1ccccc1-c1nccc(N(C)Cc2ccco2)n1,?,/,/,21µM*,/
CC1(C(=O)NS(=O)(=O)C2CC2)CCCN(C(=O)c2cccnc2Oc2ccccc2)C1 (stereo unspecified),1µM*,11%,-7,?,?
COc1ccc(Nc2nc(NC(C)(C)C)nc(N3CCCC3)n2)c(OC)c1,16µM*,?,-24,23µM*,?
CCCCNC(=O)C(NC(=O)c1ccc2c(c1)OCO2)C(=O)c1ccccc1 (stereo unspecified),-9%,-9%,27,-16%,-3%
O=C(c1cn(-c2ccccc2)nc1-c1cccs1)N1CCN(c2ccccc2)CC1,7.3µM*,7.1µM*,10,7.3µM*,?
Fc1ccc(-c2nc3nc4ccccc4nc3n2Cc2ccco2)cc1,?,-1%,-2,?,-4%
O=C1CC(N2CCCc3ccccc32)C(=O)N1c1ccccc1Cl (stereo unspecified),-11%,4%,27,-23%,0%
CCOC(=O)[C@]12CCCC=C1N(Cc1ccco1)C(=O)[C@H](CC(=O)NCCC(C)C)C2,16µM*,7%,18,?,20%
Cc1ccccc1-c1cc(=O)c2ccccc2o1,?,-8%,-13,21µM*,-19%
CC(=O)c1ccc(NC(=S)NC(=O)/C=C/c2ccccc2)cc1,19%,14%,-12,2%,8%
Cc1nc2ccccc2nc1/C=C/c1ccc(N(C)C)cc1,0.5µM*,/,/,0.5µM*,/
CCc1c(C)sc2nc3c(C(=O)N4CCOCC4)cc(C(=O)c4cc(F)ccc4O)cn3c(=O)c12,16µM*,?,-76*,23µM*,-22%
COc1ccc(-n2nc(C(=O)c3cccs3)cc(-c3nc4ccccc4[nH]3)c2=N)cc1,5.8µM*,-21%,?,5.8µM*,-6%
O=C(Nc1ccc2[nH]c(=O)[nH]c2c1)c1ccc([N+](=O)[O-])o1,-19%,?,?,?,-4%[9.24 µM]
Cc1cc(NC(=O)CCN2C(=O)C3C4C=CC(C4)C3C2=O)c2ccccc2n1 (stereo unspecified),21µM*,-11%,-5,?,-10%
CC(=O)c1ccc(-c2cnc3c(NC=O)cc(-c4ccc(C(=O)NC5CC5)cc4)cn23)cc1,5.2µM*,7.3µM*,-64*,5.8µM*,15µM*
COc1ccc(CNC(=O)CN2C(=O)CCSc3ccc(S(=O)(=O)N4CCCC4)cc32)cc1,1%,7%,-16,-13%,0%
SMILES,TDP1 cell noCPT,HT1080 IDH1KD tx,IL-1B inflam inh,TDP1 cell CPT,HT1080NT lethal
CN(C(=O)CCN1C(=O)c2ccccc2C1=O)c1ccccc1,-4%,12%,3,-4%,15%
CCN1C(=NCCc2cccs2)N[C@@H](c2cccs2)C(C(=O)OC)=C1C,21µM*,-5%,-13,6.5µM*,?
O=C(COC(=O)c1cc(Br)c(Br)s1)NCCC1=CCCCC1,21µM*,-6%,0,23µM*,-12%
CCOc1ccccc1CN1CCN(Cc2cc3ccccc3[nH]2)CC1CCO (stereo unspecified),?,?,?,?,23µM*
CSCCC(C(=O)NC(C)(C)C)n1c(-c2ccc(C)cc2)nc2ccccc21 (stereo unspecified),?,4%,4,?,9%
CCOC(=O)c1cc2c(=O)n3ccccc3nc2n(Cc2ccco2)c1=NC(=O)c1ccc(C)c(C)c1,?,/,/,-23%,/
C=CCn1c(SCC#N)nc2cc(Cl)ccc2c1=O,13µM*,/,/,?,/
COc1ccc(C(CNC(=O)c2cncc(Br)c2)N(C)C)cc1 (stereo unspecified),?,-1%,-15,-5%,8%
CCCCN(CC)CCNC(=O)c1cc2c(=O)n(C)c3ccccc3c2s1,23µM*,?,-86*,?,?
COc1ccc(CN2CSC(=S)N(Cc3ccccc3)C2)cc1,?,-3%,-3,?,-8%
COC(=O)c1cccc(CN2C(=O)C(C)Sc3cc(Cl)ccc32)c1 (stereo unspecified),?,?,16,?,?
COc1ccc(-c2nc(CN3CCCC(C(=O)NC4CCCC4)C3)c(C)o2)cc1 (stereo unspecified),?,6%,?,?,-2%

# Screening data deposited in PubChem by National Center for Advancing Translational Sciences (NCATS).
